Data published in the supplement of paper PMC10720658.
± gives the standard deviation of the averaged measurements.

System: AEK1 (Tb927.3.2440)
Assay: percent reduction in TR-FRET probe signal relative to DMSO control; higher = stronger displacement of ATP-site probe (binding)
Conditions: 1 µM; incubation time 1 h

SMILES	percent reduction in TR-FRET probe signal
CN(C)S(=O)(=O)c1ccc2c(c1)/C(=C/c1cc3c([nH]1)CCCC3)C(=O)N2	43.6 ± 21%
CCOc1cc2ncc(C#N)c(Nc3ccc(F)c(Cl)c3)c2cc1NC(=O)/C=C/CN(C)C [Pelitinib (EKB-569)]	4.14 ± 4.7%
CN1CCN(Cc2ccc(-c3cnc4[nH]cc(-c5ccc6[nH]ccc6c5)c4c3)cc2)CC1	11.2 ± 7.5%
CCCS(=O)(=O)Nc1ccc(F)c(C(=O)c2c[nH]c3ncc(-c4ccc(Cl)cc4)cc23)c1F [Vemurafenib (PLX4032, RG7204)]	4.16 ± 3%
Cn1cnc(N)c2ncnc1-2 [3-Methyladenine (3-MA)]	-2.13 ± 5.3%
CS(=O)(=O)c1ccc(-c2cnc(N)c(C(=O)Nc3ccccc3)n2)cc1	5.23 ± 4.7%
Nc1nccc(Oc2ccc(NC(=O)c3c[nH]cc(-c4ccc(F)cc4)c3=O)cc2F)c1Cl	24.6 ± 15%
CS(=O)(=O)N1CCc2c(-c3cnc(N)nc3)nc(N3CCOCC3)nc21	-5.47 ± 9.1%
O=C(NC(NC(=S)Nc1ccc(F)c([N+](=O)[O-])c1)C(Cl)(Cl)Cl)C(c1ccccc1)c1ccccc1 (stereo not drawn)	3.75 ± 8.9%
CC[C@H](Nc1ncnc2[nH]cnc12)c1nc2cccc(F)c2c(=O)n1-c1ccccc1 [CAL-101 (Idelalisib, GS-1101)]	0.66 ± 12%
CCCNC(=O)c1cn2ncnc(Nc3cc(C(=O)NC4CC4)ccc3C)c2c1C	10.5 ± 8.4%
CN1CCN(c2nc(C3=C(c4c[nH]c5ccccc45)C(=O)NC3=O)c3ccccc3n2)CC1 [Sotrastaurin]	-7.1 ± 1.4%
CNS(=O)(=O)C[C@H]1CC[C@H](N(C)c2ncnc3[nH]ccc23)CC1.O=C(O)/C=C\C(=O)O [Oclacitinib]	6.94 ± 17%
O=c1c(O)c(-c2ccc(O)c(O)c2)oc2cc(O)cc(O)c12 [Quercetin]	8.35 ± 5.3%
CNC(=O)c1cc(Oc2ccc(NC(=O)Nc3cc(C(C)(C)C)nn3-c3ccc4ncccc4c3)c(F)c2)ccn1 [DCC-2036 (Rebastinib)]	21.5 ± 15%
O=C(NCc1cccc(O)c1)Nc1nc(-c2ccncc2)cs1	-10 ± 8.6%
COc1c(C)c(C(=O)c2ccc(N)c(C(=O)[O][Na])c2)n2ccccc12	6.59 ± 7.5%

SMILES	percent reduction in TR-FRET probe signal
C=CCc1ccc(O)c(-c2ccc(O)c(CC=C)c2)c1 [Honokiol]	1.65 ± 8.9%
C[C@H](NC(=O)/C(C#N)=C/c1cccc(Br)n1)c1ccccc1	-10.8 ± 3.7%
Cn1cnc(-c2cc3nccc(Oc4ccc(NC(=S)NC(=O)Cc5ccccc5)cc4F)c3s2)c1	10.3 ± 8.6%
COc1cc2ncnc(Nc3cccc(Cl)c3F)c2cc1OC(=O)N1CCN(C)C[C@H]1C	9.77 ± 13%
Cc1cc(NC(=O)c2cccc(NC(=O)/C=C/CN(C)C)c2)ccc1Nc1nccc(-c2cccnc2)n1	-7.17 ± 15%
COc1cc2c(Oc3ccc(NC(=O)C4(C(=O)Nc5ccc(F)cc5)CC4)cc3F)ccnc2cc1OCCCN1CCOCC1	56 ± 11%
Cl.O=S(=O)(c1cccc2cnccc12)N1CCCNCC1 [Fasudil (HA-1077) HCl]	4.93 ± 2%
Cn1c(Nc2ccc(C(F)(F)F)cc2)nc2cc(Oc3ccnc(-c4ncc(C(F)(F)F)[nH]4)c3)ccc21	34 ± 20%
Cc1nc(N)sc1-c1ccnc(Nc2ccc(N3CCOCC3)cc2)n1	10.3 ± 6.7%
Cc1[nH]c(/C=C2\C(=O)Nc3ccc(S(=O)(=O)N(C)c4cccc(Cl)c4)cc32)c(C)c1C(=O)N1CCN(C)CC1	34.1 ± 16%
C[C@@H](NC(=O)c1ncnc(N)c1Cl)c1ncc(C(=O)Nc2cc(C(F)(F)F)c(Cl)cn2)s1	-3.59 ± 11%
Cc1c[nH]c(-c2cnc(NCCNc3ccc(C#N)cn3)nc2-c2ccc(Cl)cc2Cl)n1	2.8 ± 12%
CN1CCN(c2cccc(Nc3nc4c(-c5ccc(S(C)(=O)=O)cc5)cccn4n3)c2)CC1	7.3 ± 6.6%
Cn1sc(=O)n(Cc2ccccc2)c1=O	-18.6 ± 15%
O=C(Cc1ccc(-c2ccc(OCCN3CCOCC3)cc2)cn1)NCc1ccccc1	-1.26 ± 9%
CO[C@H]1C[C@@H]2CC[C@@H](C)[C@@](O)(O2)C(=O)C(=O)N2CCCC[C@H]2C(=O)O[C@H]([C@H](C)C[C@@H]2CC[C@@H](OP(C)(C)=O)[C@H](OC)C2)CC(=O)[C@H](C)/C=C(\C)[C@@H](O)[C@@H](OC)C(=O)[C@H](C)C[C@H](C)/C=C/C=C/C=C/1C [Ridaforolimus (Deforolimus, MK-8669)]	1.74 ± 22%
